Experimental data published in PubChem BioAssay AID1259354 (Paczesny and Yang Labs, IUPUI and University of Michigan, 2018).
About 1,800 (2.3%) of roughly 78,000 compounds were called active. Roughly 27% stayed inconclusive and do not appear here. Cut-off read from the data, not from the text of the source: active = inhibition above about 30%; inconclusive = mostly about 10% to 28%; inactive = weaker than that. The sample as a whole holds a higher share of actives than the screen did.

molecular target: Interleukin-1 receptor-like 1 (Homo sapiens) (UniProt Q01638); assay: inhibitors of human ST2 (IL1RL1) binding to IL-33, primary screen, biochemical, AlphaLISA (AID 1259354); conditions: AlphaLISA ST2-Fc/biotin-IL-33 interaction, 1 h; at 17 µM, hits give high values
Sequence (Q01638 whole entry, looked up): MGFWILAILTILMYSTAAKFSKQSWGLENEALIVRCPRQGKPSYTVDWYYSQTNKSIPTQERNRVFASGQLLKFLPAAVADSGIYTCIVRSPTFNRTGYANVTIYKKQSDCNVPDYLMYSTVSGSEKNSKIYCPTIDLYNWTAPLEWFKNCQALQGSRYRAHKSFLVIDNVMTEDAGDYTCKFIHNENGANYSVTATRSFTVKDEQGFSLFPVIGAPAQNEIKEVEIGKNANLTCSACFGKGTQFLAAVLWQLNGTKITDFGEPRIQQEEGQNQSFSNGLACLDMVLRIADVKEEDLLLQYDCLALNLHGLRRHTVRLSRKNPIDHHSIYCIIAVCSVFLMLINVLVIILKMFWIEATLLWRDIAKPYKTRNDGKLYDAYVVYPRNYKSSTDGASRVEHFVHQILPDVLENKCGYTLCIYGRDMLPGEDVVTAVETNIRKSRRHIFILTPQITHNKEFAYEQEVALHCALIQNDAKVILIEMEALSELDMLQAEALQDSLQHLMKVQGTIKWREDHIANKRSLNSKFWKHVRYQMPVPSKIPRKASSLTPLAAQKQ

Row | Structure (SMILES) | inhibition
1 | CCN(CC)c1ccc([N+](=O)[O-])c2cccnc12 | 56% (active)
2 | CCOC(=O)C1C2NC(=O)N(c3cccc(C)c3)C1(C)Oc1c(OC)cccc12 (stereo not given) | inactive
3 | C/C=C(\C)CN1CCC2(CCNCC2)C1 | inactive
4 | CCN(CC)CCNc1ccc([N+](=O)[O-])c2cccnc12 | inactive
5 | COc1cc(CN2CCN(Cc3ccccc3)CC2)cc(I)c1O | inactive
